Gal4-VP16 FLuc = inhibits Gal4-VP16 luciferase reporter, ROR gamma counter-screen. hit rate 3.5% among 310,000. Potency, µM (top dose mostly 53.6 µM), without a hit: at the top dose activity, negative = inhibition, hits mostly inhibitors. AID 2546. Drosophila S2 Gal4-VP16 UAS-luciferase, luminescence, 20 h;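 further: Gal4-VP16 expression switched on by copper sulfate through the metallothionein promoter; nearly all actives have a fitted effect of over 50% in size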
RORg inh = blocks mouse ROR gamma transcriptional activity; Potency, µM (highest dose often 53.6 µM), for the others: at the top dose activity change, negative = inhibition, hits mostly inhibitors; hit rate 5.4% among 310,000; AID 2551; Drosophila S2 Gal4-RORgamma UAS-luciferase reporter, 20 h; further: nearly all actives have a fitted effect of over 60% in size
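Drosophila S2 cells stably expressing Gal4-DBD/mouse RORγ fusion under metallothionein promoter plus UAS-luciferase; compound 1 h, then 700 uM CuSO4 induction for 20 h at ambient temperature; inhibition read as reduced luminescence.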
ELG1 DNA repair = ELG1-dependent DNA repair inhibition. AID 504467. hit rate 2.3% among 330,000. Potency, µM (titrated, usually from 46.1 µM), inactives show at the top dose activity change, negative = inhibition, hits mostly inhibitors. HEK293T ELG1-luciferase reporter, luminescence, 16 h; DNA damage induced by 5-fluorouridine; further: nearly all actives have a fitted effect of over 55% in size
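Reporter activity after DNA damage by 5-fluorouridine is monitored. Compound-treated cells incubate 16 hr at 37 °C, then ONE-Glo is added for 30 min before luminescence reading.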
12-LOX inh = inhibitors of human 12S-lipoxygenase ALOX12 | P18054 | purified 12hLO, xylenol orange hydroperoxide absorbance | Potency, µM (series often up to 108 µM), for inactives: at the highest dose activity change, negative = inhibition, hits mostly inhibitors | hit rate 1.1% among 580,000 | AID 1671190
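Purified human 12hLO at 150 nM in 25 mM Hepes, 0.01% Triton X-100, pH 7.0, preincubated 15 min at room temperature with compound. Reaction started with 40 uM arachidonic acid, 30 min at room temperature. Hydroperoxide measured by Fe-xylenol orange, 573/405 nm absorbance ratio.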
TDP1 cell CPT = growth inhibition of DT40 Tdp1-/-;hTDP1 cells with camptothecin (screen for TDP1 inhibitors) | hit rate 12% among 420,000 | AID 686979 | Potency, µM (highest dose often 46.2 µM), for inactives: at the highest dose activity change, negative = growth inhibition, hits mostly inhibitors | chicken DT40 Tdp1-/-;hTDP1 cells + 20 nM CPT, ATP luminescence, 48 h; further: nearly all actives have a fitted effect of over 55% in size
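Chicken DT40 Tdp1-/- cells complemented with human TDP1, 400 cells/well, exposed to compounds plus 20 nM camptothecin for at least 48 h at 37 C; viability read as ATP content by CellTiter-Glo luminescence.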
DT40 TDP1 no CPT = qHTS for Inhibitors of human tyrosyl-DNA phosphodiesterase 1 (TDP1): qHTS in cells in absence of CPT; DT40 Tdp1-/- hTDP1 cells, no CPT, ATP luminescence, 48 h; hit rate 15% among 420,000; Potency, µM (doses to about 46.2 µM), for the others: top-dose activity change, negative = growth inhibition, actives largely listed as inhibitors; further: nearly all actives have a fitted effect of over 55% in size
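Cells were dispensed at 400 per well, compounds added by pin tool, plates incubated ≥48 hr at 37 °C, then CellTiter-Glo added for 30 min at room temperature before luminescence reading. Line: DT40 Tdp1-/- complemented with hTDP1; camptothecin omitted.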
ELG1 FLuc counter = luciferase inhibition in cell-free luciferin readout for ELG1 hits | shares compounds with ELG1 DNA repair | cell-free firefly luciferase luminescence counter-screen, ViewLux | Potency, µM (titrated, usually from 46.1 µM), inactives show top-dose activity change, negative = inhibition, most hits filed as inhibitors | hit rate 3% among 350
ELG1 Luc conf = inhibits ELG1-dependent DNA repair in HEK293T cells, confirmed | shares compounds with ELG1 DNA repair | HEK293T ELG1-luciferase levels, luminescence; cells co-treated with 5-fluorouridine | Potency, µM (top dose mostly 46.1 µM), without a hit: at the highest dose activity change, negative = inhibition, most hits filed as inhibitors | hit rate 68% among 670 | AID 624248; further: nearly all actives have a fitted effect of over 55% in size
ELG1-Luc MMS = confirmation of human ELG1 repair inhibitors, MMS stimulated; HEK293T luciferase-tagged ELG1 level, MMS stimulated; hit rate 53% among 670; Potency, µM (doses to about 46.1 µM), for the others: at the highest dose activity change, negative = inhibition, actives largely listed as inhibitors; shares compounds with ELG1 DNA repair; further: nearly all actives have a fitted effect of over 60% in size
ELG1 5-FU = confirmation of ELG1 repair inhibitors: viability with 5FU. 670 tested, under 10 active. Potency, µM (titrated, usually from 46.1 µM), for the others: at the highest dose activity change, negative = viability loss, most hits filed as cytotoxic. shares compounds with ELG1 DNA repair. cell viability with 5-FU, ELG1-dependent repair;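 further: ELG1-luc HEK293T cells cotreated with 5-fluorouridine at 10 µM final; viability measured 16 h after compound addition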
ELG1 MMS cell = confirmation of ELG1 repair inhibitors: viability with MMS | shares compounds with ELG1 DNA repair | Potency, µM (doses to about 46.1 µM), without a hit: at the top dose activity change, negative = viability loss, usual class: cytotoxic | hit rate 33% among 670 | Cell viability with MMS, ELG1-dependent DNA repair;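 further: ELG1-luc HEK293T cells co-treated with 10 µM MMS; viability read 16 h after compound addition; nearly all actives have a fitted effect of over 60% in size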
ELG1 unstim viab = counter-screen for ELG1 repair inhibitors: unstimulated cell viability; hit rate 8% among 900; shares compounds with ELG1 DNA repair; Potency, µM (highest dose often 45.9 µM), for the others: top-dose activity change, negative = loss of viability, most hits filed as cytotoxic; cell viability counter-screen, unstimulated, luminescence; AID 624252;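 further: compound exposure lasted 16 hours before reading; nearly all actives have a fitted effect of over 55% in size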
FLuc enzyme = inhibits purified firefly luciferase, counter-screen for ELG1 hits; shares compounds with ELG1 DNA repair; purified firefly luciferase, luminescence counter-screen; Potency, µM (series often up to 57.5 µM), without a hit: at the highest dose activity, negative = inhibition, hits mostly inhibitors; hit rate 10% among 350; AID 624253
The depositor's hits bear a star; [ ] = remark or other dose. Shown are actives, neighbours in structure and some others; about 15% of the full set was active somewhere. The call rests on the fitted dose curve; in most records, active means well fitted curve in the direction sought with a large enough effect; inconclusive means small, poorly fitted or top-dose-only effect, or another doubt; inactive means no such curve, though single readings can be large; an effect the other way counts as inactive or inconclusive. On the % scale 0 is the no-effect control and ±100 the full control effect; potency means the concentration at half of the fitted maximal effect.

CCOC(=O)C1CCCN(c2c(C(=O)c3ccccc3)cnc3ccccc23)C1 (stereo not drawn) was read as Gal4-VP16 FLuc 14%, RORg inh -3%, ELG1 DNA repair inconclusive, 12-LOX inh -9%, TDP1 cell CPT -10% and DT40 TDP1 no CPT -29%.
`COc1cc(/C=C(\C#N)C(=O)Nc2cccc(C(=O)O)c2)ccc1OCc1ccc(Cl)cc1` gave Gal4-VP16 FLuc -13%, RORg inh 39%, ELG1 DNA repair inconclusive, 12-LOX inh -14%, TDP1 cell CPT 0%, DT40 TDP1 no CPT inconclusive, ELG1 FLuc counter 51%, ELG1 unstim viab 11% and FLuc enzyme 16µM*.
Screening CCOC(=O)C1=C(C)N=c2s/c(=C\c3ccc(C(=O)O)cc3)c(=O)n2C1c1ccc(OC)cc1OC (stereo not drawn) returned 12-LOX inh -2%, TDP1 cell CPT inconclusive and DT40 TDP1 no CPT inconclusive.
COc1ccccc1N1CCN(CC(=O)Nc2ccccc2C(=O)NC(C)c2ccccc2)CC1 (stereo not drawn) was read as ELG1 DNA repair 2.9µM*, 12-LOX inh 0%, TDP1 cell CPT 15µM*, DT40 TDP1 no CPT 18µM*, ELG1 Luc conf 7.9µM*, ELG1-Luc MMS 7%, ELG1 5-FU inconclusive, ELG1 MMS cell -3% and ELG1 unstim viab inconclusive.
For COCCCNC(=O)c1nc(-c2cccc3[nH]ccc23)no1 the results were 12-LOX inh 16%.
`O=[N+]([O-])c1ccc2ncnc(N3CCN(Cc4ccc5c(c4)OCO5)CC3)c2c1` gave Gal4-VP16 FLuc inconclusive, RORg inh inconclusive, ELG1 DNA repair 2.1µM*, 12-LOX inh -4%, TDP1 cell CPT 13µM*, DT40 TDP1 no CPT 9.2µM*, ELG1 Luc conf 5µM*, ELG1-Luc MMS 13µM*, ELG1 5-FU -11%, ELG1 MMS cell 25µM* and ELG1 unstim viab inconclusive.
`CCCCCCC1(C)NC(=S)N(c2ccccc2)N1` (stereo not drawn) gave Gal4-VP16 FLuc -3%, RORg inh 7.1µM*, ELG1 DNA repair inconclusive, 12-LOX inh inconclusive, TDP1 cell CPT -27%, DT40 TDP1 no CPT inconclusive, ELG1 Luc conf 19%, ELG1-Luc MMS 24%, ELG1 5-FU -8%, ELG1 MMS cell -15% and ELG1 unstim viab inconclusive.
COc1ccc(-n2nc3n(c2=O)CCN(Cc2cccn2C)C3)cc1 was read as 12-LOX inh 3%[6.33 µM].
Screening COc1ccc(OC)c(CNS(=O)(=O)c2cc(-c3cc(C)no3)ccc2OC)c1 returned Gal4-VP16 FLuc -23%, RORg inh -9%, ELG1 DNA repair 0%, 12-LOX inh 3%, TDP1 cell CPT -12% and DT40 TDP1 no CPT -14%.
Screening COc1ccc(CNC(=O)c2ccc(N3CCC4(CC3)CC(c3ccc(Cl)cc3)=NO4)c(NC(=O)c3ccccc3)c2)cc1 returned 12-LOX inh -20%, TDP1 cell CPT -12% and DT40 TDP1 no CPT -15%.
COc1ccc(-n2c(C)c([N+](=O)[O-])c3ccc(O)c(CN(C)C)c32)cc1 was read as Gal4-VP16 FLuc -28%, RORg inh -10%, ELG1 DNA repair 0.92µM*, 12-LOX inh 66%, TDP1 cell CPT inconclusive, DT40 TDP1 no CPT 2.6µM*, ELG1 FLuc counter inconclusive, ELG1 Luc conf 1.4µM*, ELG1-Luc MMS 2.5µM*, ELG1 5-FU -2%, ELG1 MMS cell 6%, ELG1 unstim viab inconclusive and FLuc enzyme 6%.
`CSc1cccc(NC(=O)CN(c2ccc(C)cc2C)S(C)(=O)=O)c1` gave Gal4-VP16 FLuc 1%, RORg inh 43%, ELG1 DNA repair -2%, 12-LOX inh 33%, TDP1 cell CPT -10% and DT40 TDP1 no CPT inconclusive.
For c1ccc(-c2cc3cc4c(cc3cn2)OCO4)cc1 the results were ELG1 DNA repair inconclusive, 12-LOX inh -26%, TDP1 cell CPT inconclusive, DT40 TDP1 no CPT inconclusive and ELG1 unstim viab inconclusive.
For O=c1c2cc(Br)ccc2nc(-c2ccc([N+](=O)[O-])cc2)n1O the results were Gal4-VP16 FLuc 8%, RORg inh inconclusive, ELG1 DNA repair inconclusive, 12-LOX inh -5%, TDP1 cell CPT inconclusive and DT40 TDP1 no CPT -109%.
For O=C(Nc1ccc(N2CCN(C(=O)c3ccco3)CC2)cc1)c1ccc([N+](=O)[O-])cc1Cl the results were Gal4-VP16 FLuc -11%, RORg inh 1%, ELG1 DNA repair 4.6µM*, 12-LOX inh -1%, TDP1 cell CPT inconclusive, DT40 TDP1 no CPT 21µM*, ELG1 Luc conf 6.3µM*, ELG1-Luc MMS 7.1µM*, ELG1 5-FU inconclusive, ELG1 MMS cell inconclusive and ELG1 unstim viab inconclusive.
`CN1CCN(C2Cc3cc(F)ccc3Sc3ccc(Cl)cc32)CC1` (stereo not drawn) gave 12-LOX inh 11%, TDP1 cell CPT inconclusive and DT40 TDP1 no CPT inconclusive.
`COCCOC1CN(C2CCN(Cc3ccc(C)o3)CC2)C12CCCCC2` (stereo not drawn) gave 12-LOX inh 19%.

Source: PubChem BioAssay (National Center for Advancing Translational Sciences (NCATS))
